TWEAK-Fn14 inh: inhibitors of TWEAK-Fn14 signaling, primary screen, luciferase reporter cells, uHTS; TWEAK-stimulated Fn14 reporter cells, luciferase luminescence, 8 h; inhibition, % at 10 µM; actives 2% (n = 360,000); AID 1159606, 2016; in the data active = inhibition above about 50%
HSP90 inh: HSP90 inhibitors, primary screen, cell lysate, luminescence | Heat shock protein HSP 90 (rabbit reticulocyte lysate; luciferase refolding) | Rabbit reticulocyte lysate, luciferase refolding luminescence, 3 h | inhibition, % at 5.6 µM | actives 0.91% (n = 290,000);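 active = inhibition above the screen-wide mean plus 3 SD, computed separately per campaign, cut at about 16% in these data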;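 note: inhibitors lower the luminescence because luciferase stays unfolded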
TROY signal inh: inhibitors of TROY-driven NF-kB signaling, primary screen, Q293 LMP1-TROYcd cells, NF-kB luciferase, uHTS | Q293 LMP1-TROYcd NF-kB luciferase reporter, 4 h | inhibition, % at 10 µM | actives 0.98% (n = 360,000) | AID 1347056, 2019;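 active = compounds whose plate-normalised and pattern-corrected inhibition of the luciferase reporter signal at the single screening dose is 50% or more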
LGR2 inh: inhibitors of bursicon-induced LGR2 CRE-luciferase signal, primary screen, cell-based, HEK293, CRE-luciferase reporter, bursicon stimulation; inhibition, % at 9.99 µM; bursicon-stimulated, 4 h; Drosophila bursicon receptor LGR2 (rickets); AID 720647, 2013; actives 0.35% (n = 380,000);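 active = drop in luminescence signal, shown as inhibition above about 50% in the replicate tests, limit read from the data, passing the limit was not always enough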;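 note: agonist challenge used bursicon conditioned medium at about half maximal strength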
HSP90 confirm: HSP90 inhibitors, confirmation, cell lysate, luminescence | shares compounds with HSP90 inh | rabbit reticulocyte lysate, luciferase refolding luminescence, 3 h | inhibition, % at 5.9 µM | actives 64% (n = 2,300) | AID 1846, 2009; in the data active = inhibition above about 18%
luciferase ctr: firefly luciferase inhibitors, HSP90 counter-screen, confirmation, artefact control for HSP90 inhibitor project, biochemical, luminescence, triplicate; actives 48% (n = 2,300); AID 1847, 2009; inhibition, % at 5.9 µM; shares compounds with HSP90 inh; purified native firefly luciferase;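 active = inhibition above the mean inhibition of all tested sample wells plus 3 SD, cut at about 10% in these data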
Target sequence (P08659 whole entry, looked up): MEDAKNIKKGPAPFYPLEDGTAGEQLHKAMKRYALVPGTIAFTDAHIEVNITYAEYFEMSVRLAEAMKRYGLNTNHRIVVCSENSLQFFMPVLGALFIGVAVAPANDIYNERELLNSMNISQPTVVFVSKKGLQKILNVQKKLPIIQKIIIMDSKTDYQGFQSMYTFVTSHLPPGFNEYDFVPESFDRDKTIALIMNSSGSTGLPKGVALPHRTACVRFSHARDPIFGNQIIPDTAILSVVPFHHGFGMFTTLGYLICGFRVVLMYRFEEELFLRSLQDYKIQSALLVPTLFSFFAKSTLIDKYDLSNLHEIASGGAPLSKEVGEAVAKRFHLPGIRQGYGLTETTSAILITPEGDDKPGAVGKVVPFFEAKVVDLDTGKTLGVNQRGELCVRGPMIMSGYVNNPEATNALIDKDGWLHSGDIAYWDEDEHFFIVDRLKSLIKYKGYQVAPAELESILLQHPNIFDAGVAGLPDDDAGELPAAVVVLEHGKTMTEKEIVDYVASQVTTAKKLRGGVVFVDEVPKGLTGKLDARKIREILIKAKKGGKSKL
A number is an active result; . = inactive; ? = inconclusive; / = no result shown. In the library only some 2.2% were active in any assay of this set; here they are far more common.

SMILES	TWEAK-Fn14 inh	HSP90 inh	TROY signal inh	LGR2 inh	HSP90 confirm	luciferase ctr
COC(=O)c1ccc2nc(NC(=O)C3CC3)sc2c1	.	39	.	.	57	.
COC(=O)c1nn(-c2ccc3c(c2)CCN3C(C)=O)cc1O	103	85	76	/	88	74
O=c1c2[nH]c3cccc(Cl)c3c2ncn1CCN1CCCCC1	.	.	.	.	/	/
CC(C)NC(=O)Nc1ccc2c(c1)CC(=O)N([C@H](C)CO)C[C@@H](C)[C@H](CN(C)Cc1ccccc1)O2	/	/	/	.	/	/
C[C@@H]1CN([C@@H](C)CO)C(=O)c2cccc(NC(=O)NC3CCCCC3)c2O[C@@H]1CN(C)Cc1ccc2c(c1)OCO2	/	/	/	.	/	/
Cc1cc(NC(=O)c2ccc(NC(=O)C3CCCO3)cc2)ccc1Br (stereo unspecified)	.	.	.	.	/	/
C[C@@H]1CN([C@H](C)CO)S(=O)(=O)c2ccc(C#Cc3ccc(F)cc3)cc2O[C@@H]1CN(C)C(=O)CN(C)C	/	/	/	.	/	/
COc1ccc(CCNC(=O)Cc2cc(OC)c(OC)cc2Br)cc1OC	.	34.3	.	.	.	.
CCc1ccn2cc(-c3ccc4c(c3)OCO4)nc2c1	.	73	66	97	86	85
O=C1OCCC1Sc1nnc(-c2ccco2)o1 (stereo unspecified)	.	.	.	/	/	/
COc1ccc(C(=O)Nc2ccccc2C(=O)N/N=C/c2ccncc2)cc1OC	.	29	.	?	61	19
Cc1ccc(-n2c(C)c([N+](=O)[O-])c3ccc(O)cc32)cc1	/	.	/	.	/	/
CCNC(=O)C[C@@H]1CC[C@H]2[C@H](COc3ccc(NC(=O)Cc4ccccc4)cc3C(=O)N2C)O1	/	/	/	.	/	/
O=c1cc[nH]c2ccc(Cl)cc12	.	.	.	.	/	/
CC(=O)OCC(=O)[C@@]1(O)CCC2C3CCC4=CC(=O)CCC4(C)C3C(=O)CC21C (stereo partly specified)	.	.	.	.	/	/
N/C(=N\OC(=O)c1cccc(Br)c1)c1ccccn1	86	42	66	77	26	74
O=C(CSc1nc2ccccc2c(=O)n1NC(=O)c1ccccc1)c1ccc(Cl)cc1	.	24	.	/	.	.
CC(C)c1ccc(C(=O)Nc2ccc(CN3CCOCC3)cc2)cc1	.	23.6	.	.	19.5	.
C[C@H]1CN([C@@H](C)CO)C(=O)Cc2cc(NC(=O)Cc3ccccc3)ccc2O[C@@H]1CN(C)CC1CC1	/	/	/	.	/	/
CCOc1ccc(C(=O)NCCc2ccccc2)cc1	77.3	22.9	51.5	78.2	66.1	54.6
COc1ccc(-c2cc(=O)c3c(O)c(OC)c(O)cc3o2)cc1	54	20	.	.	46	41
CCCc1cc(C(=O)Nc2sc(C)c(CC)c2C#N)no1	.	.	.	.	/	/
C/C(=C\C(=O)c1ccccc1)NNc1nc2ccccc2s1	.	37	.	/	.	.
CC(C)(O)C1Cc2cc(/C=C/C(=O)O)c(O)cc2O1 (stereo unspecified)	.	28	.	.	.	.
CN(C)c1cccc2c(/C=N/O)ccc(N(C)C)c12	.	52	.	.	.	.
SMILES	TWEAK-Fn14 inh	HSP90 inh	TROY signal inh	LGR2 inh	HSP90 confirm	luciferase ctr
C[C@@H]1CN([C@@H](C)CO)C(=O)c2cc(NC(=O)c3ccccc3)ccc2O[C@@H](C)CCCCO[C@@H]1CN(C)S(=O)(=O)c1ccc(Cl)cc1	/	/	/	.	/	/
CC(C)CN1C(=O)NC(NC(=O)c2ccco2)(C(F)(F)F)C1=O (stereo unspecified)	.	27	.	/	.	.
COc1cccc(/C=C2\SC(=O)NC2=O)c1OCc1ccc(C(=O)O)cc1	.	23	.	.	.	.
Cc1c(/C(O)=C2\C(=O)C(=O)N(CCN(C)C)C2c2ccccc2)cnn1-c1ccccc1 (stereo unspecified)	57	27	.	/	.	.
CC(=O)NC1=NN(c2ccccc2)C(=O)C1	.	18	.	/	.	.
CCc1nc2ccc(C(=O)O)cc2nc1CC	.	75	.	.	63	51
CCN1CCN(C(c2ccccn2)c2c(NC(=O)c3ccccc3)sc(C)c2C)CC1 (stereo unspecified)	.	33	.	/	.	.
O=C(NCCc1ccccc1)c1ccc2c(c1)OCO2	93.5	75.6	70.1	78.8	83.2	78.1
Cc1ccc(-n2nnc(-c3nccn3C)n2)cc1	75.8	33.0	.	?	49.5	37.4
CCOC(=O)c1cn2nc(N3CCCCC3)ccc2n1	89.2	39.1	70.9	88.2	72.0	58.9
COCCNC(=O)C[C@@H]1C[C@@H]2c3cc(NC(=O)NC4CCCCC4)ccc3O[C@@H]2[C@H](CO)O1	/	/	/	.	/	/
COc1ccc(Cl)cc1NC(=O)CCc1nc(-c2ccccc2F)no1	.	27	.	.	.	.
COc1cccc(CNc2nc3cc(-c4cccc(OC)c4)sc3c(=O)n2C)c1	.	/	.	.	/	/
C[C@@H]1CCCCO[C@@H](CN(C)C(=O)CCCN(C)C)[C@@H](C)CN([C@H](C)CO)C(=O)c2cc(NC(=O)NC3CCCCC3)ccc2O1	/	/	/	.	/	/
COC(=O)C(Cc1ccc(O)cc1)NC(=O)c1ccc2c(c1)OCCO2 (stereo unspecified)	.	26	.	.	41	28
Cc1ccc(S(=O)(=O)Nc2ccc3c(c2)CC(=O)N([C@@H](C)CO)C[C@@H](C)[C@H](CN(C)C(=O)Nc2ccc(F)cc2)O3)cc1	/	/	/	.	/	/
O=C(NCCc1ccccc1)c1ccccc1NC(=O)C1CC=CCC1C(=O)O (stereo unspecified)	.	45	.	.	.	.
COc1ccc(CCn2c(N)c(C(=O)NCc3ccco3)c3nc4ccccc4nc32)cc1OC	.	.	.	/	/	/
O=C(Cn1c(=O)oc2ccccc21)Nc1ccc(Br)cc1	.	.	.	.	/	/
Cc1nn2cc(-c3ccc(-c4ccccc4)cc3)nc2s1	.	.	/	/	/	/
O=C(N/N=C\c1ccc(-c2ccccc2[N+](=O)[O-])o1)C1COc2cc3ccccc3cc2O1 (stereo unspecified)	.	22.0	.	.	.	.
Cc1nn(C(C)(C)C)c(C)c1/C=N/OC(=O)Nc1ccc(Cl)cc1	103	86	82	99	86	87
CCOc1ccccc1C(=O)Nc1nnc(SCC(=O)N2CCOCC2)s1	.	.	.	.	/	/
O=C(Cc1ccncc1)NCC[C@@H]1CC[C@@H](NC(=O)C2CCC2)[C@H](CO)O1	/	/	/	.	/	/
COCC(=O)N1CC2(C1)CN(Cc1cc(F)ccc1F)[C@H](CO)c1c2c2ccc(OC)cc2n1C	/	/	/	.	/	/

Screening data: PubChem BioAssay, several laboratories
